In article PMC7862700, “An all-to-all approach to the identification of sequence-specific readers for epigenetic DNA modifications on cytosine” one finds binding signal data, which are given here for 1 sequence.

Holding throughout (experiment): DAPPL (digital affinity profiling via proximity ligation, sequencing); 10 mM Tris-HCl pH 7.5, 50 mM NaCl, 1 mM DTT, 4% glycerol, room temperature, 30 min; GST-TFs on glutathione beads, 16-mer random dsDNA library, 0.1% formaldehyde crosslink after washing; high values mean tight binding
One assay addresses T1, FEV (Homo sapiens, UniProt Q99581 1-238).
T1 sequence: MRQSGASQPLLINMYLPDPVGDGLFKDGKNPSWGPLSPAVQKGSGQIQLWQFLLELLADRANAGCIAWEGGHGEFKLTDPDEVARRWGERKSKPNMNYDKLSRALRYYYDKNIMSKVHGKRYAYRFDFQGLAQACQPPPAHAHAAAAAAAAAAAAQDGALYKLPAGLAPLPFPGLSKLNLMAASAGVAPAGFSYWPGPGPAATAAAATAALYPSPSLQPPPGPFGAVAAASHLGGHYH
The following applies: protein: recombinant; tags: N-terminal GST; dsDNA, one strand shown. The method, boiled down:
(§1)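 After expression in yeast as GST fusions, human transcription factors were bound to glutathione beads, DNA-barcoded and mixed with a tag-only sample. The pools were incubated with 200 nmole of a 16-mer random double-stranded DNA library in Tris/NaCl/DTT/glycerol buffer (30 min, room temperature), washed and crosslinked with 0.1% formaldehyde. Proximity ligation with BsaI/T4 ligase ran for 1 h at 37 °C, before PCR amplification and sequencing on an Illumina NextSeq500. Binding signal is a hexamer's read frequency for a factor divided by its frequency for the tag-only sample.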

Another assay deals with ETV5 (Homo sapiens, UniProt P41161 1-510). The following applies: protein: recombinant; tags: N-terminal GST; dsDNA, one strand shown. The method, boiled down:
as §1

The next assay addresses HSF1 (Homo sapiens, UniProt Q00613 1-529). As to conditions: protein: recombinant; tags: N-terminal GST; chain copies: 3; dsDNA, one strand shown. In a few lines: as §1
A further assay concerns the target T2, SPIC (Homo sapiens, UniProt Q8N5J4 1-248).
T2 sequence: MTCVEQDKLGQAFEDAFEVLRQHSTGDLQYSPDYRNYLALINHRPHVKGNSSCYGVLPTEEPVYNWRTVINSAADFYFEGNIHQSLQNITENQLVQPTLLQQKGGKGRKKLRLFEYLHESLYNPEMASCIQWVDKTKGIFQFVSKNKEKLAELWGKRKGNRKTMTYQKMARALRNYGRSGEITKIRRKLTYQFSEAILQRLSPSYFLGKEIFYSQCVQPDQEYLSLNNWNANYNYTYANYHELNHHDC
The following applies: protein: recombinant; tags: N-terminal GST; dsDNA, one strand shown. The method, boiled down:
as §1

For another assay, the target named is ELF4 (Homo sapiens, UniProt Q99607 1-663). The following applies: protein: recombinant; tags: N-terminal GST; dsDNA, one strand shown. In a few lines: as §1
The next assay deals with T3, ELK4 (Homo sapiens, UniProt P28324-2 1-405).
T3 sequence: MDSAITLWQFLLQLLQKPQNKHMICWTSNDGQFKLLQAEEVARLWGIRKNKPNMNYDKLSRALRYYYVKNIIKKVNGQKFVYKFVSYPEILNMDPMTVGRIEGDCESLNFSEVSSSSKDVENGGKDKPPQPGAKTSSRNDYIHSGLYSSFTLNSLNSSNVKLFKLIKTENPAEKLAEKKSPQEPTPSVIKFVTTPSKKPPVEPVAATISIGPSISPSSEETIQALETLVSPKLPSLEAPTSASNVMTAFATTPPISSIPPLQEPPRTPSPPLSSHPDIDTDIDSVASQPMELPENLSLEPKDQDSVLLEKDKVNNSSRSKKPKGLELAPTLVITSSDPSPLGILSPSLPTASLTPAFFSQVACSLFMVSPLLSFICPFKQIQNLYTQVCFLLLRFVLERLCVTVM
The following applies: protein: recombinant; tags: N-terminal GST; dsDNA, one strand shown. The method, boiled down:
as §1

Another assay addresses T4, ETV2 (Homo sapiens, UniProt O00321 1-342).
T4 sequence: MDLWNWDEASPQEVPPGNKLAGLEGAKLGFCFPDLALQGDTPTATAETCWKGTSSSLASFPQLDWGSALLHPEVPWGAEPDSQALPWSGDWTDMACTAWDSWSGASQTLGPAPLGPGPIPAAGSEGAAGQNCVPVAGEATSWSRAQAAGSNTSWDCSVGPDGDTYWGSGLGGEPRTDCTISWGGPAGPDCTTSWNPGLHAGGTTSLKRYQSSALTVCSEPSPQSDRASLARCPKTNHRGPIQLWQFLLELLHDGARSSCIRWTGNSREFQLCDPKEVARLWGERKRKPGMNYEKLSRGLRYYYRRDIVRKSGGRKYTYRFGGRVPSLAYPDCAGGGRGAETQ
As to conditions: protein: recombinant; tags: N-terminal GST; dsDNA, one strand shown. In a few lines: as §1

A further assay addresses T5, ELF3 (Homo sapiens, UniProt P78545 1-371).
T5 sequence: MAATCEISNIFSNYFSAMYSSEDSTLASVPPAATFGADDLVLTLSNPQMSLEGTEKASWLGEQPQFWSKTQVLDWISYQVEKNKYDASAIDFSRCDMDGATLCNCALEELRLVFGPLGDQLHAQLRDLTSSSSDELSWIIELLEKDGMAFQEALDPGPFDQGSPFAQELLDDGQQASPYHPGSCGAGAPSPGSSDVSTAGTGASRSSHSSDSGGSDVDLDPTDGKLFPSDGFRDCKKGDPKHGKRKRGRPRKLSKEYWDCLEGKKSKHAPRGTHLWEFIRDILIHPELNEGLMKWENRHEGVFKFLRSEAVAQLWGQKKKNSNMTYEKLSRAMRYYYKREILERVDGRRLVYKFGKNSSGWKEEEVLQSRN
The following applies: protein: recombinant; tags: N-terminal GST; dsDNA, one strand shown. In a few lines:
as §1

For the next assay, the target named is CRX (Homo sapiens, UniProt O43186 1-299). The following applies: protein: recombinant; tags: N-terminal GST; dsDNA, one strand shown. In a few lines: as §1
The target in a further assay is ETV1 (Homo sapiens, UniProt P50549 1-477). As to conditions: protein: recombinant; tags: N-terminal GST; dsDNA, one strand shown. In a few lines:
as §1

Another assay has as its target T6, ERF (Homo sapiens, UniProt P50548 1-548).
T6 sequence: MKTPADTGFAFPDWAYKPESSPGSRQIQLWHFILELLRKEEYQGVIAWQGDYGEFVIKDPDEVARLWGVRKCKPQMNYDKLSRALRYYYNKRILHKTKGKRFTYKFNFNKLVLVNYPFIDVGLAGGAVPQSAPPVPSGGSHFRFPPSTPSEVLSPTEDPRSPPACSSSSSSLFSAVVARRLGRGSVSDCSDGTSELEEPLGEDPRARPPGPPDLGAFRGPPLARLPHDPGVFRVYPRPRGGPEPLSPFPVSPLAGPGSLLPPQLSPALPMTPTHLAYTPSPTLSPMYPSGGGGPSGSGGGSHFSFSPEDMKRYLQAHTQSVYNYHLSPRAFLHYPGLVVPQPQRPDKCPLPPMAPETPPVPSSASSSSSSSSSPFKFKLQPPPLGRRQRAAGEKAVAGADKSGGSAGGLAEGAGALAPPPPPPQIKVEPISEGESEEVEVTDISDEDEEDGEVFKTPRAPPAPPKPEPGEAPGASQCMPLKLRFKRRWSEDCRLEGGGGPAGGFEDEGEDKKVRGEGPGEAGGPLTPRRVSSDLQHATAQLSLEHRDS
As to conditions: protein: recombinant; tags: N-terminal GST; dsDNA, one strand shown. In a few lines: as §1

Another assay addresses T7, ETV3L (Homo sapiens, UniProt Q6ZN32 1-361).
T7 sequence: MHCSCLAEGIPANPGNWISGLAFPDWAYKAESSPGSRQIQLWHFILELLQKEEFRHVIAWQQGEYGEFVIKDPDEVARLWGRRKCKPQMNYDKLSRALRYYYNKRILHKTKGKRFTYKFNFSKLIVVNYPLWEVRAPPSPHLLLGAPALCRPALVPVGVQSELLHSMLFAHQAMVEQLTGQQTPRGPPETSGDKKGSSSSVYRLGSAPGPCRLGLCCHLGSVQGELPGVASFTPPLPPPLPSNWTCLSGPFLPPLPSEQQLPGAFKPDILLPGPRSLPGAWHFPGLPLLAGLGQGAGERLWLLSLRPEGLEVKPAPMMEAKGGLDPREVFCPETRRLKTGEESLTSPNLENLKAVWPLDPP
As to conditions: protein: recombinant; tags: N-terminal GST; dsDNA, one strand shown. In a few lines: as §1

The target in another assay is T8, ETS2 (Homo sapiens, UniProt P15036 1-469).
T8 sequence: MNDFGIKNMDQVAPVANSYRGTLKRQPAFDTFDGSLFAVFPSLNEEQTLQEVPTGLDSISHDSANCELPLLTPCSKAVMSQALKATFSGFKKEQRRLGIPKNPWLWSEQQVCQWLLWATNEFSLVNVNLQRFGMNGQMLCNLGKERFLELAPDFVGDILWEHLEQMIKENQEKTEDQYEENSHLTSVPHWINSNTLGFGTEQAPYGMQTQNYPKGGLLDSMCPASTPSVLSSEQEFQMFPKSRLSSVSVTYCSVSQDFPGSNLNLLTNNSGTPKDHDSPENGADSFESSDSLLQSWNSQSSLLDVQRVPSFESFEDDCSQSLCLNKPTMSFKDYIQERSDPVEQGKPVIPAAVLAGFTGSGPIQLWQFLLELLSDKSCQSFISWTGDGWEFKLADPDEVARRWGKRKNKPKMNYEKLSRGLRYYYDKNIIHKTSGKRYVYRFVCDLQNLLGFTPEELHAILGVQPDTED
The following applies: protein: recombinant; tags: N-terminal GST; dsDNA, one strand shown. In a few lines: as §1

Another assay concerns the target T9, SPDEF (Homo sapiens, UniProt O95238 1-335).
T9 sequence: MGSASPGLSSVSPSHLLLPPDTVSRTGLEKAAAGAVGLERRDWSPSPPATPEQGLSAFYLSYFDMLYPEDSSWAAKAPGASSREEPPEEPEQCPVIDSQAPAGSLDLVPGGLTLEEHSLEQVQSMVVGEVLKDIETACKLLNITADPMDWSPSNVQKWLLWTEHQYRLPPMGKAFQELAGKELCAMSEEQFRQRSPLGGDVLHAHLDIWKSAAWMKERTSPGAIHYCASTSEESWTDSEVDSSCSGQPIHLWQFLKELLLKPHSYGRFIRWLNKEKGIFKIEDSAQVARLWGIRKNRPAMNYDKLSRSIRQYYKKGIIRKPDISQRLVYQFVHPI
The following applies: protein: recombinant; tags: N-terminal GST; dsDNA, one strand shown. The method, boiled down:
as §1

In another assay the target is T10, ETV7 (Homo sapiens, UniProt Q9Y603 1-341).
T10 sequence: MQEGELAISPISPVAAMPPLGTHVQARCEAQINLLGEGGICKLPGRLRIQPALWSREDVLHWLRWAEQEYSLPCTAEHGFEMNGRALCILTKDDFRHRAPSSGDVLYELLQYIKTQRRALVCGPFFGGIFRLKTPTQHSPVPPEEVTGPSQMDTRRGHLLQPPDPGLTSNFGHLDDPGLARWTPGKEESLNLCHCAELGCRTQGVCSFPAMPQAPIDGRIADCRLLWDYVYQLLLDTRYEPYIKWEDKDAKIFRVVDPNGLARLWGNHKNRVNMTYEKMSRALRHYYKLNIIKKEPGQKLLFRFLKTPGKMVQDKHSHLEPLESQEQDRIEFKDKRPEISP
As to conditions: protein: recombinant; tags: N-terminal GST; dsDNA, one strand shown. The method, boiled down:
as §1

The target in the next assay is T11, ELF5 (Homo sapiens, UniProt Q9UKW6-2 1-255).
T11 sequence: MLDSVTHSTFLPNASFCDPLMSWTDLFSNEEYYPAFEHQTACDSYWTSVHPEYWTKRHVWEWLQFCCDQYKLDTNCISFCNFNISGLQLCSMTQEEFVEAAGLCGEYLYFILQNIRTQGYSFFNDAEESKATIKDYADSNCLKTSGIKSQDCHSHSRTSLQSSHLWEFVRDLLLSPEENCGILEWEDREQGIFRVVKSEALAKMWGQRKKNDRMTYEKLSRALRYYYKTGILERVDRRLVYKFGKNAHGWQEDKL
As to conditions: protein: recombinant; tags: N-terminal GST; dsDNA, one strand shown. In a few lines:
as §1

In the next assay the target is T12, ETV3 (Homo sapiens, UniProt P41162-2 1-143).
T12 sequence: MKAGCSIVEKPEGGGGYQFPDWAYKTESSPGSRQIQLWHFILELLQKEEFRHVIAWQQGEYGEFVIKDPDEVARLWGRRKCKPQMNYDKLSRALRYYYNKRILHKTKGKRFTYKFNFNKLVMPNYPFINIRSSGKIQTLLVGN
The following applies: protein: recombinant; tags: N-terminal GST; dsDNA, one strand shown. In a few lines: as §1

The next assay deals with ETV6 (Homo sapiens, UniProt P41212 1-452). The following applies: protein: recombinant; tags: N-terminal GST; dsDNA, one strand shown. The method, boiled down: as §1
Sequence of ETV6 (P41212 whole entry): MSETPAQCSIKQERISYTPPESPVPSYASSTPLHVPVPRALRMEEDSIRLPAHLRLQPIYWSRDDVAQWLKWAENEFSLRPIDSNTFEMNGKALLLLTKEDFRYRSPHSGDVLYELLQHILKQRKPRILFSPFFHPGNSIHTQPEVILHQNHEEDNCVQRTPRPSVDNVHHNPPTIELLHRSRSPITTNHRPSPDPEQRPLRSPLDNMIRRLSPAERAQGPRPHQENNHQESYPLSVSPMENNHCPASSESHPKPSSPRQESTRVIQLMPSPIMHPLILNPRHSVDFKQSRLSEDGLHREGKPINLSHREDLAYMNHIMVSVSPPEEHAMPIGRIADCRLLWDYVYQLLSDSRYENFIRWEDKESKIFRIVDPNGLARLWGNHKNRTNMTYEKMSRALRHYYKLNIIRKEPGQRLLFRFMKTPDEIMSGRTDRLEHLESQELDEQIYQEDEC

Sequence of CRX (O43186 whole entry): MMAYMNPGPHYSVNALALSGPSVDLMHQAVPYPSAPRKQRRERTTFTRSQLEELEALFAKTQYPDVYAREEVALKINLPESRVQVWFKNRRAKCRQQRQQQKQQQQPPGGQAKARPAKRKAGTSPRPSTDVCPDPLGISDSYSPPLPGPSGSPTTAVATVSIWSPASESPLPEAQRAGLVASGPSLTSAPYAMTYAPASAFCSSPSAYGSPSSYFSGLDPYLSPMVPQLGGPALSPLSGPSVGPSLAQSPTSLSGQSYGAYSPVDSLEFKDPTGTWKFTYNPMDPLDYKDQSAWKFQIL
Sequence of ELF4 (Q99607 whole entry): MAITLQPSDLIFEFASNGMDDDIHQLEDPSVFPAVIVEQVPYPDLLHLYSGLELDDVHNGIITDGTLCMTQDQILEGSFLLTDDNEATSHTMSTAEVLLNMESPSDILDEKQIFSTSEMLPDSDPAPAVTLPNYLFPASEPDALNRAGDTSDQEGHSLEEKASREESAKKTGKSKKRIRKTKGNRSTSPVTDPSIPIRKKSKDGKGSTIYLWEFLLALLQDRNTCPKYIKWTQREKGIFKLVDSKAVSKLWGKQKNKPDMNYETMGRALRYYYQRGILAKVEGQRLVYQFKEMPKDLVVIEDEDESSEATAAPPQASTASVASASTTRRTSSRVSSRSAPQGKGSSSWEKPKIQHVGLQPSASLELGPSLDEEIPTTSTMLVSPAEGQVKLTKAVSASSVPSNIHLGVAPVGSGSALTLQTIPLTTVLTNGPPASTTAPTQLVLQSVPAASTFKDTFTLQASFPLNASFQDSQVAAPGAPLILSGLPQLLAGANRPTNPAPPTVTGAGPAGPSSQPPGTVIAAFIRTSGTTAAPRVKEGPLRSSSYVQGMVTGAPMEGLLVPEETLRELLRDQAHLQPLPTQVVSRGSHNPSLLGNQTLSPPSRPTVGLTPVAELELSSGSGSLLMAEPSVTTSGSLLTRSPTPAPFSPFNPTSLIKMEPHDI
Sequence of HSF1 (Q00613 whole entry): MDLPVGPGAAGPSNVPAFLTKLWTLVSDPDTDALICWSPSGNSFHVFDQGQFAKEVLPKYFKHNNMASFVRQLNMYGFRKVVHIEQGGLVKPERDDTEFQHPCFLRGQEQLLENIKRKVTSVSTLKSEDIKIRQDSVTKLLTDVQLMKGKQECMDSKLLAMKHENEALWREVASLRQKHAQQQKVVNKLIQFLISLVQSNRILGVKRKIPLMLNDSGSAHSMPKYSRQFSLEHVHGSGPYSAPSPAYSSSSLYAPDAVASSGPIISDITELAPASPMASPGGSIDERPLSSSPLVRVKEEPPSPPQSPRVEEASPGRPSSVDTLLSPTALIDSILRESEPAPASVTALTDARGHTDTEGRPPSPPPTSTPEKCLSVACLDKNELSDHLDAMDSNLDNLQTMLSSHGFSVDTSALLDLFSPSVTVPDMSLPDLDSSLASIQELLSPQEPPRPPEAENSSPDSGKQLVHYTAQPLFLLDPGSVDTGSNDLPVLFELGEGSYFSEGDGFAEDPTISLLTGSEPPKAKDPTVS
Sequence of ETV1 (P50549 whole entry): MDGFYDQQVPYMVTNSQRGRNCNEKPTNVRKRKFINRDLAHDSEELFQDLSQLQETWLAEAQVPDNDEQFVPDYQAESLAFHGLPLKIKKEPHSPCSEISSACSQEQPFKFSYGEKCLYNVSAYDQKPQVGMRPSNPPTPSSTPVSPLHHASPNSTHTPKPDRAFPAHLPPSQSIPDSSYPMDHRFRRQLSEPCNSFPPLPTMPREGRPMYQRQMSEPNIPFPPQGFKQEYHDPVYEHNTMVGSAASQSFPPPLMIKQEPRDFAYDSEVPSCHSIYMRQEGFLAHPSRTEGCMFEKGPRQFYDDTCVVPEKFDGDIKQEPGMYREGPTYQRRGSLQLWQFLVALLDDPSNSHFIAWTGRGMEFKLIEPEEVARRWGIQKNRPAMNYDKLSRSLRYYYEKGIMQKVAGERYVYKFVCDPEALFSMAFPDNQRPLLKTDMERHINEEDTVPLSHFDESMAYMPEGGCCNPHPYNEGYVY
Sequence of ETV5 (P41161 whole entry): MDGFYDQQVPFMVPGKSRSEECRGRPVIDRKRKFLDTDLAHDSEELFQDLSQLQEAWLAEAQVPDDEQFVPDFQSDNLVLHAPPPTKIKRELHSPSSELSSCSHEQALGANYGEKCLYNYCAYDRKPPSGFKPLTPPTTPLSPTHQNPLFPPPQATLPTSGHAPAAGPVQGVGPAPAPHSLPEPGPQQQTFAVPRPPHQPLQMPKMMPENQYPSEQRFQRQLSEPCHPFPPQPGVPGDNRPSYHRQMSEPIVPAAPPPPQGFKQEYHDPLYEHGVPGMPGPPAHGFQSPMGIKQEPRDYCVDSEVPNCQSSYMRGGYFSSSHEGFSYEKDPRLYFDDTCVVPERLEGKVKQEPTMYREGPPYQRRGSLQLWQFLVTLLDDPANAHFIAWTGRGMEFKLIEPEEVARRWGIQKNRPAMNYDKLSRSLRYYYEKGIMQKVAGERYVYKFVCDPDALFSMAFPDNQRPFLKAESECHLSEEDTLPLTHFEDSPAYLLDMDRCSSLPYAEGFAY

As to ACTTCT, the binding signal is 1.4 fold enrichment (6-mer frequency, TF over GST control) in the assay with FEV; 1.45 fold enrichment (6-mer frequency, TF over GST control) in the assay with ETV5; 2.1 fold enrichment (6-mer frequency, TF over GST control) with HSF1; 1.47 fold enrichment (6-mer frequency, TF over GST control) with SPIC; 1.49 fold enrichment (6-mer frequency, TF over GST control) with ELF4; 1.83 fold enrichment (6-mer frequency, TF over GST control) with ELK4. In addition, the binding signal in the assay with ETV2 is 1.37 fold enrichment (6-mer frequency, TF over GST control); in the assay with ELF3, 1.45 fold enrichment (6-mer frequency, TF over GST control); with CRX, 1.55 fold enrichment (6-mer frequency, TF over GST control); in the assay with ETV1, 1.47 fold enrichment (6-mer frequency, TF over GST control); in the assay with ERF it was 1.35 fold enrichment (6-mer frequency, TF over GST control); in the assay with ETV3L, 1.65 fold enrichment (6-mer frequency, TF over GST control). In addition, the binding signal with ETS2 was 1.4 fold enrichment (6-mer frequency, TF over GST control); with SPDEF, 1.21 fold enrichment (6-mer frequency, TF over GST control); with ETV7 it was 1.5 fold enrichment (6-mer frequency, TF over GST control); with ELF5, 1.58 fold enrichment (6-mer frequency, TF over GST control); with ETV3, 1.36 fold enrichment (6-mer frequency, TF over GST control); with ETV6, 1.58 fold enrichment (6-mer frequency, TF over GST control).
